An excerpt weighted towards active compounds, which were near 4.1% of everything screened.
hgDAF-12 ag: hgDAF-12 agonism, primary luciferase screen | HEK293 GAL4-hgDAF12 UAS-luciferase reporter, agonist luminescence; normalized to butyrate control | 1.8% of 370,000 active | activation, % at 6.8 µM;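 active = activation above a cutoff set at the mean of all screened compounds plus 3 SD, cut at about 10% in these data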
hcDAF-12 act: activators of H. contortus DAF-12 nuclear receptor | activation, % at 6.8 µM | HEK293 hcDAF-12 lit1-tk-luc reporter, luminescence; 0% DMSO, 100% Δ7-dafachronic acid | 1.4% of 370,000 active;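 active = activation above the mean of all tested compounds plus 3 SD, cut at about 5.5% in these data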
DAX1 inh-1: NR0B1 (DAX1) inhibition; 0.99% of 340,000 active; inhibition, % at 6.75 µM; AID 504766; P51843; HEK293 Gal4-DAX1 luciferase reporter, luminescence;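 active = inhibition above the mean over all tested compounds plus 3 SD, cut at about 4.2% in these data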;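 also: inhibition shows as a rise in luminescence from relieved DAX1 repression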
Target sequence (P51843 207-470 limits assumed): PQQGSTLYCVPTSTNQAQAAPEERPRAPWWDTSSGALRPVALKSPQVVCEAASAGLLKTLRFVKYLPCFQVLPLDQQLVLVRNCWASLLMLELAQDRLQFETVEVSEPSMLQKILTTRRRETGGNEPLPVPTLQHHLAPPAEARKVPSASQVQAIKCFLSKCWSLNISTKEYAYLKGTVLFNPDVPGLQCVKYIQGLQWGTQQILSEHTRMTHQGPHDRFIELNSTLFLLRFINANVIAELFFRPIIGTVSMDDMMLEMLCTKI
DAX1 inh-2: DAX1 (NR0B1) inhibition, primary screen | HEK293T StAR-luciferase reporter, SF-1/DAX-1 repression relief | inhibition, % at 6.8 µM | 1.1% of 370,000 active | AID 652010;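 active = inhibition above the mean over all tested compounds plus 3 SD, cut at about 3.6% in these data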;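 also: higher inhibition means more luminescence from relief of DAX-1 repression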
ssDAF12 agonist: activates DAF-12 receptor from parasite S. stercoralis. AID 652126. activation, % at 6.8 µM. 1% of 370,000 active. HEK293 ssDAF-12/GRIP1 lit1-tk-luc reporter, luminescence; % of 3 µM dafachronic acid response;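 active = activation above the mean over all tested compounds plus 3 SD, cut at about 0.9% in these data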
A number is an active result; – = inactive; · = no result shown.

SMILES | hgDAF-12 ag | hcDAF-12 act | DAX1 inh-1 | DAX1 inh-2 | ssDAF12 agonist
CC(=O)Nc1ccc(NC(=O)CN2C(=O)COc3ccc(S(=O)(=O)N4CCOCC4)cc32)cc1 | – | – | – | – | –
CCOC(=O)c1ccc(NC(=O)CSc2nnc(-c3cc(-c4ccccc4)n[nH]3)n2N)cc1 | – | – | · | – | –
CCOC(=O)C1=C(C)N=c2s/c(=C/c3ccc(OCC(=O)O)cc3)c(=O)n2C1c1ccc(OC)cc1OC (configuration not stated) | – | – | – | – | 1.8
C[C@@H]1CN([C@H](C)CO)C(=O)c2cc(NS(=O)(=O)c3cn(C)cn3)ccc2O[C@H]1CN(C)C(=O)Nc1ccccc1 | – | – | – | – | –
O=c1[nH]c2ccccc2nc1/C=C/c1ccccc1 | 12 | 6.4 | – | – | –
COC(=O)[C@]12C[C@H](CC(=O)NCCCN3CCCC3=O)C(=O)N(CCC3=CCCCC3)C1=C[C@H](C1CCCC1)O[C@@H]2C | – | – | · | – | –
Cc1ccc(Cl)cc1NC(=O)Nn1cnnc1 | – | – | – | – | –
COc1ccc2cc(-c3cccc4[nH]cc(C)c34)ccc2c1 | – | – | · | – | 1.5
Cc1cc(=O)[nH]c(-c2ccccc2O)n1 | · | · | – | · | ·
COc1ccc(NC(=O)C2=C(C)NC(=S)NC2c2ccc(O)c(OC)c2)cc1 (configuration not stated) | – | – | – | – | –
Cn1c2c(c(=O)n(C)c1=O)NC1(N2)C(=O)Nc2ccccc21 (configuration not stated) | – | – | – | – | 0.9
O=C(Nc1ccc(Cl)cc1)C1CCCN(S(=O)(=O)c2cnc[nH]2)C1 (configuration not stated) | – | – | – | – | –
COCCCN1C(=O)[C@H](CC(=O)N2CCCCC2)[C@]2(C(=O)OC)CCCCC=C12 | – | – | · | – | –
O=C(c1cccc(C(F)(F)F)c1)N1CC[C@H]2[C@H](CCCN2Cc2ccccc2)C1 | – | – | · | – | –
NC(=S)COc1ccccc1 | – | – | – | – | –
CCOC(=O)/C(C#N)=C/Nc1ccccc1OC | 12.8 | – | – | – | –
Cc1noc(N)c1C(=O)Nc1ccc(C(C)(C)C)cc1 | 13 | – | – | – | –
O=C(c1cc(-c2ccc3c(c2)OCO3)on1)N1CCOCC1 | – | – | – | – | –
COC(=O)[C@]12C[C@H](CC(=O)N3CCC(c4ccccc4)CC3)C(=O)N(Cc3ccc(Cl)cc3Cl)C1=C[C@H](C(C)(C)C)O[C@@H]2C | – | – | · | – | 1.1
O=C(c1cc(-c2ccc(F)cc2)on1)N1CCOCC1 | 13 | – | – | – | –
O=C(Nc1nccs1)c1cccc(NC(=O)C(F)(F)F)c1 | – | – | – | – | –
Cn1ccnc1SCC(=O)c1ccc2ccccc2c1 | 12.8 | – | – | – | –
CC(=O)N1CCCN(S(=O)(=O)c2ccc3c(c2)n(C)c(=O)c(=O)n3C)CC1 | – | – | · | – | –
Clc1ccc(C2Nc3ccccc3-n3cccc32)cc1 (configuration not stated) | – | – | – | – | 1.1
C/C=C/c1ccc(OCC(=O)Nc2ccc(C(N)=O)cc2)c(OC)c1 | – | – | – | – | 1.1
SMILES | hgDAF-12 ag | hcDAF-12 act | DAX1 inh-1 | DAX1 inh-2 | ssDAF12 agonist
O=C(Cc1ccc2cccnc2c1)c1ccc(O)cc1O | 11 | – | – | – | –
CCN1CCn2c3c(c4cc(C)ccc42)CCCC31 (configuration not stated) | – | – | – | – | –
CC[C@]12c3[nH]c4ccccc4c3CCN1C(=O)C(CC(=O)NCc1ccco1)C[C@@H]2C(=O)N1CCN(C(=O)c2ccco2)CC1 (some centres not stated) | – | – | 5.8 | – | –
COCCN(Cc1ccc(C)cc1)C(=O)[C@H]1O[C@@H](n2ccc(=O)[nH]c2=O)[C@H](O)[C@@H]1O | – | – | · | – | –
O=C(Nc1cccnc1)Nc1cccc([N+](=O)[O-])c1 | – | 6.5 | – | – | –
COc1ccc(OC)c(NC(=O)c2[nH]c(C)c(C(C)=O)c2C)c1 | – | 5.8 | – | – | –
Cc1cc(NC(=O)CSc2n[nH]c(N)n2)no1 | – | – | – | 4.3 | –
Cc1cc(NC(=O)CSCC(=O)Nc2nc3ccccc3[nH]2)no1 | – | 5.8 | – | – | –
O=C1c2cc(O)cc(O)c2C(=O)c2c1cc(O)c([C@@H](CO)CCO)c2O | – | 6.1 | – | – | –
CCOC(=O)c1cccc(NC(=O)c2ccc(N(C)C)cc2)c1 | 10.8 | – | – | – | –
COC(=O)[C@]12C[C@H](CC(=O)N3CCSCC3)C(=O)N(Cc3ccc(Cl)cc3Cl)C1=C[C@H](C1CCCC1)O[C@@H]2C | – | – | · | – | –
COC(=O)[C@@H](Cc1ccccc1)NC(=O)NCCc1ccc(OC)c(OC)c1 | – | – | 4.3 | – | –
Cc1ccc(NC(=O)CSc2nc(C)cc(=O)[nH]2)c(C)c1 | – | – | · | – | –
O=C(Cc1sc(Nc2ccccc2)nc1-c1ccccc1)NCc1ccccn1 | 11 | 6.0 | – | – | –
CSc1nsc(/C=C/Nc2ccc(C)cc2)c1C#N | – | 6.5 | – | – | 2.4
CC(C)(C)c1ccc2c(c1)OC(C(=O)N/N=C/c1ccc[nH]1)CO2 (configuration not stated) | – | – | · | · | –
CC(=O)c1ccccc1NS(=O)(=O)c1ccccc1Cl | 12.0 | – | – | – | –
Cc1cccc(NC(=O)Nc2ccncc2)c1 | – | – | – | – | 1.1
CCCCC(=O)NC(=S)Nc1cccc(NC(=O)c2ccco2)c1 | – | – | – | – | –
Cc1ccc(Nc2c(-c3ccco3)nc3ccccn23)cc1 | – | – | – | – | –
COC(=O)c1ccc(S(=O)(=O)N2CCC(NC(=O)CCc3ccccc3)CC2)cc1 | – | – | · | – | –
COC(=O)C1=C(C)N(Cc2ccc(Cl)cc2)C(=S)NC1c1cccc(OC)c1 (configuration not stated) | – | – | · | – | –
Cc1ccc(/C=C/C(=O)Nc2nc3ccccc3[nH]2)cc1 | – | 5.8 | – | – | –
O=c1c(-c2cccc([N+](=O)[O-])c2)[n+]([O-])c2ccccc2n1O | – | – | 6.5 | – | –
O=c1c2ccccc2ncn1-c1ccccc1[N+](=O)[O-] | – | – | – | – | –
SMILES | hgDAF-12 ag | hcDAF-12 act | DAX1 inh-1 | DAX1 inh-2 | ssDAF12 agonist
O=C(NCc1ccccn1)c1ccc(Cl)s1 | – | – | – | – | –
Cc1ccc(S(=O)(=O)N2C[C@H]3[C@H]4C(=O)N(c5ccccc5)C(=O)[C@H]4CC(=O)[C@H]3[C@@H]2c2ccccc2F)cc1 | – | – | · | – | –
O=C(CN1C(=O)NC2(CCCCC2)C1=O)Nc1ccc2[nH]c(=O)[nH]c2c1 | – | – | – | – | –
CCN(C(=O)COc1cc(=O)n(CC)c2ccccc12)c1cccc(Cl)c1 | – | – | – | – | –
S=C(Nc1ccc(Br)cc1)OC1CCC12CCC(c1ccccc1)CC2 (configuration not stated) | – | – | · | – | –
CCc1cc2c(=O)c(-c3cscn3)coc2cc1O | 11 | 5.7 | – | – | 1.0
CC(=O)NC12CC3CC(CC(CC(=O)O)(C3)C1)C2 | – | – | – | – | –
COc1ccc2c(c1)CCc1c(C(=O)N3CCCCCC3)noc1-2 | – | – | – | 3.8 | –

Bioassay records from PubChem.
